# Records with an inconclusive call do not appear. Where a call stands in place of a potency, no number is given. Active and inactive are the calls of the source. The call rests on the fitted dose curve; in most records, active means well fitted inhibition curve with a large enough effect; inconclusive means small, poorly fitted or top-dose-only effect; inactive means no such curve, though single readings can be large or run the other way.
# Biological target: Tumor susceptibility gene 101 protein (Homo sapiens) (UniProt Q99816)
# Sequence (Q99816 whole entry, looked up): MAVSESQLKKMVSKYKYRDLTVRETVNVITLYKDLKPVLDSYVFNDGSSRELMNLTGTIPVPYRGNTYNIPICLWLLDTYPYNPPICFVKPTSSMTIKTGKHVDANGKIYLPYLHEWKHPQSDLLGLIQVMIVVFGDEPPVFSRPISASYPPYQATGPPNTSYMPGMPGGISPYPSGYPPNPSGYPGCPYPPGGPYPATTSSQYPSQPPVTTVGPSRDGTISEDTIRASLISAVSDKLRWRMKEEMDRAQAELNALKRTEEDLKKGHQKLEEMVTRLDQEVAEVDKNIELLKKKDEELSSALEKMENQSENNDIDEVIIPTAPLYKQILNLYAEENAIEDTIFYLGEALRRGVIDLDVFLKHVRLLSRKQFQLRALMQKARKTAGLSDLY
# Assay: qHTS Assay for Iinhibitors of HIV-1 Budding by Blocking the Interaction of PTAP/TSG101: Hit Validation in TR assay
# Conditions: Tsg101 binding domain + Texas Red-labeled PTAP peptide, fluorescence polarization, 20 min; series mostly up to 57.5 µM
# Procedure, shortened: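 Texas Red-PTAP peptide (50 nM) binding to Tsg101 binding domain (10 uM), both final, in pH 7.5 HEPES buffer, read as polarization after 20 min at room temperature; compounds pinned before peptide addition.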
row,SMILES,Potency
1,Cc1c2ccccc2nc2c(F)c(NC(C)C)c(F)c(F)c12,inactive
2,COc1ccc(CCn2c(NN=C(C)C)nc3c2c(=O)[nH]c(=O)n3C)cc1,inactive
3,COc1ccc2c(C=Nc3c(C)n(C)n(-c4ccccc4)c3=O)c(O)n(Cc3ccco3)c(=O)c2c1,inactive
4,CC[C@H](C)/C=C(C)/C=C/C1=CC2=CC(=O)[C@]3(C)OC(=O)[C@@H](C(C)=O)[C@@H]3C2=CO1,inactive
5,CNc1c2cccc(C)c2nc2c(C(=O)NCCN(C)C)cccc12,inactive
6,N#Cc1c(C#N)c(O)c2ccccc2c1O,inactive
7,Cn1cc(/C=C2\SC(=S)N(NC(=O)c3cccc(Cl)c3)C2=O)c2ccccc21,inactive
8,COc1ccc2c3c(cccc13)C(=O)CC2,inactive
9,COc1ccc2nc3ccccc3nc2c1NC(=O)c1ccc(Cl)cc1Cl,inactive
10,CC1CCCN(Cc2c(O)ccc3c2O/C(=C\c2ccco2)C3=O)C1 (centres undefined),inactive
11,O=C(NC1CC1)c1cccc2c1C(=O)c1ccc(N3CCC(Cc4ccccc4)CC3)cc1S2(=O)=O,inactive
12,CCC/C(C#Cc1ccc(N(C)C)cc1)=C1/c2ccccc2C(=O)N1c1ccccc1,inactive
13,CCN(CC)CCCNc1ccc2ncn3c4ccc(O)cc4c(=O)c1c23,inactive
14,COc1ccc(/C=c2\s/c(=C/C(=O)c3ccc(C)cc3)[nH]c2=O)c(OC)c1,inactive
15,CCN(CC)c1ccc(/C=C(/C#N)c2nc3ccc(C)cc3[nH]2)c(OC(C)C)c1,inactive
16,O=C(CN1C(=O)NC(Cc2c[nH]c3ccccc23)C1=O)Nc1ccccc1C(F)(F)F (centres undefined),inactive
17,O=c1oc2c3c4c(cc2c2c1CCC2)OCCN4CCC3,inactive
18,CCN1C(=O)c2cccc3c(N)ccc(c23)C1=O,inactive
19,Cc1ccc(CSc2nnc3c(n2)OC2(Nc4ccccc4-3)C(=O)Nc3ccc(F)cc32)cc1 (centres undefined),inactive
20,Cc1nc(Nc2ccc(S(=O)(=O)N3CCCCC3C)cc2)c2nnn(Cc3ccccc3)c2n1 (centres undefined),inactive

row,SMILES,Potency
1,O=C1c2ccccc2S(=O)(=O)c2cc(N3CCN(C(=O)c4ccccc4)CC3)ccc21,inactive
2,COc1ccc(OC)c(/C=C(\C#N)c2nc(-c3ccc(F)cc3)cs2)c1,inactive
3,CCN(CC)c1ccc(/C=C(\C#N)C(=O)NCc2ccccc2)cc1,inactive
4,COCCN(CCOC)Cc1c(O)ccc2c1O/C(=C\c1ccco1)C2=O,inactive
5,CCNc1cccc2c1C(=O)N(C)C2=O,inactive
6,Cc1cc2nc3c(=O)n(CCc4ccccc4)c(=O)[nH]c3nc2cc1N,inactive
7,COC(CNC(=O)c1ccc2c3c(onc13)-c1ccccc1C2=O)OC,inactive
8,CCN(CC)S(=O)(=O)c1ccc(C(=O)OCCN2C(=O)c3cccc4c(N5CCOCC5)ccc(c34)C2=O)cc1,inactive
9,CN1C(=O)c2cccc3c(N)ccc(c23)C1=O,inactive
10,N#CC(C(=O)OC1CCCCC1)c1nc2ccccc2nc1N1CCOCC1 (centres undefined),inactive
11,Cc1oc2cc(O)ccc2c(=O)c1-c1nncn1-c1ccccc1,inactive
12,CCCn1nc(-c2ccccc2)c2nc3ccccc3nc21,inactive
13,O=C(NCC1CCCO1)c1cccc2c1C(=O)c1ccc(N3CCC(Cc4ccccc4)CC3)cc1S2(=O)=O (centres undefined),inactive
14,CCCCCCn1c(=O)[nH]c2nc3cc(N)ccc3nc2c1=O,inactive
15,Cc1cc2nc3c(=O)n(C4CCCCC4)c(=O)[nH]c3nc2cc1N,inactive
16,CCn1nc(-c2ccccc2)c2nc3ccccc3nc21,inactive
17,CCc1cccc(CC)c1NC(=O)CSc1nnc(C2CC2)n1C,inactive
18,Cc1cccc(CCNC(=O)c2sc3nc4n(c(=O)c3c2C)CCCC4)c1,inactive
19,O=C1NC(c2ccco2)Nc2sc3c(c21)CCN(Cc1ccccc1)C3 (centres undefined),inactive

# Reference: PubChem BioAssay AID651599 (National Center for Advancing Translational Sciences (NCATS), 2012)
